# From PubChem
# DT40 TDP1 CPT = DT40-hTDP1 cell growth loss with CPT; chicken DT40 Tdp1-/-;hTDP1 cells + 20 nM CPT, ATP luminescence, 48 h; Potency, µM (doses to about 46.2 µM), for inactives: at the highest dose activity change, negative = growth inhibition, usual class: inhibitors; actives 12% (n = 420,000); AID 686979; also: nearly all actives have a fitted effect of over 55% in size
#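 Chicken DT40 Tdp1-/- cells complemented with human TDP1, 400 cells/well, exposed to compounds plus 20 nM camptothecin for at least 48 h at 37 C; viability read as ATP content by CellTiter-Glo luminescence.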
# TDP1 cell noCPT = qHTS for Inhibitors of human tyrosyl-DNA phosphodiesterase 1 (TDP1): qHTS in cells in absence of CPT; DT40 Tdp1-/- hTDP1 cells, no CPT, ATP luminescence, 48 h; actives 15% (n = 420,000); Potency, µM (doses to about 46.2 µM), without a hit: at the highest dose activity change, negative = growth inhibition, actives largely listed as inhibitors; also: nearly all actives have a fitted effect of over 55% in size
#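 Chicken DT40 Tdp1-/- cells stably complemented with human TDP1 were seeded at 400 cells/well with DMSO in place of 20 nM camptothecin. After compound pinning, cells grew at least 48 hr at 37 °C; viability read by CellTiter-Glo luminescence.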
# HT1080 IDH1KD tx = kills HT-1080 cells with IDH1 knockdown. HT-1080 IDH1 knockdown viability, ATP luminescence, 48 h. Potency, µM (series often up to 46.1 µM), inactives show at the highest dose activity, negative = toxicity, hits mostly cytotoxic. actives 2% (n = 360,000);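 also: 0% = DMSO wells and -100% = cell-free medium wells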
#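 HT-1080-IDH1KD cells (IDH1 knocked down), 750/well in RPMI with 5% FBS, treated with compound 48 h at 37 degrees C. Viability by CellTiter-Glo luminescence, normalised to DMSO and no-cell wells; concentration-response curves classed.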
# HT1080-NT tox = kills 2HG-producing HT-1080-NT fibrosarcoma cells; Potency, µM (highest dose often 46.1 µM), inactives show at the top dose activity, negative = less viability, usual class: cytotoxic; actives 1.6% (n = 360,000); HT-1080-NT fibrosarcoma viability, CellTiter-Glo ATP luminescence, 48 h;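 also: NT is the 2HG producing partner of a matched IDH1 knockdown line; 0% = DMSO-treated cells and -100% = media-only wells without cells; nearly all actives have a fitted effect of over 55% in size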
#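 HT-1080-NT; 750 cells/well; 5% FBS RPMI; 48 h compound, 37 degrees C; CellTiter-Glo luminescence; curve fitting and curve-class assignment.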
# KB-V1 cytotox = KB-V1 MDR subline cytotoxicity. KB-V1 MDR cells viability, CellTiter-Glo, 72 h. Potency, µM (series often up to 46.1 µM), actives largely listed as cytotoxic. actives 3.4% (n = 400,000). AID 1347076; also: nearly all actives have a fitted effect of over 60% in size
#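 Potencies derive from concentration-effect curves fitted to normalized luminescence (CellTiter-Glo) of KB-V1 cells treated for 72 h at 37 degrees C in phenol-red-free DMEM containing 10% FBS.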
# KB-3-1 cytotox = kills parental KB-3-1 adenocarcinoma cells. KB-3-1 viability, CellTiter-Glo ATP luminescence, 72 h. Potency, µM (series often up to 46.1 µM), actives largely listed as cytotoxic. actives 1.4% (n = 400,000). AID 1347075; also: nearly all actives have a fitted effect of over 60% in size
#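 Cytotoxicity measured as CellTiter-Glo luminescence after 72 h at 37 C. Compound titrations were pinned onto drug-naive KB-3-1 parental adenocarcinoma cells grown in DMEM with 10% FBS, and normalized data fitted to concentration-response curves.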
# Active calls of the source: *; i = inactive; ? = inconclusive; / = no result shown; [ ] = remark or other dose. Most compounds without a hit are left out; they make up all but 19% or so of the library. Calls follow the shape of the dose curve; as a rule, active = well fitted curve in the direction sought with a large enough effect; inconclusive = small, poorly fitted or top-dose-only effect, or another doubt; inactive = no such curve, though single readings can be large; an effect the other way counts as inactive or inconclusive. Unless noted, % is scaled to controls: 0 for no effect and ±100 for the full control effect; potency is read from the fitted curve at half-maximal effect.
SMILES,DT40 TDP1 CPT,TDP1 cell noCPT,HT1080 IDH1KD tx,HT1080-NT tox,KB-V1 cytotox,KB-3-1 cytotox
CN1CCN(c2c(F)cc3c(=O)c(C(=O)O)cn4c3c2SCC4)CC1,13µM*,12µM*,0%,0%,i,i
COc1ccc(/C=C2/SC(=S)N(CCCC(=O)Nc3ccccc3C(=O)O)C2=O)cc1,2%,-3%,-1%,-3%,i,i
Cc1ccc(NCC(=O)N/N=C/c2ccc(C(=O)O)cc2)cc1,2%,26%,4%,4%,i,i
Cc1ccc(CN2CCc3nc(N4CCN(C)CC4)ncc3C2)s1,?,?,/,/,i,i
COc1cc2c(cc1OC)C1CCC3=C([C@H](C)OC3=O)N1CC2 (some centres undefined),15%[9.04 µM],9%[9.04 µM],/,/,/,/
CN(C)c1ccc(/C=N\Nc2ccccn2)cc1,21µM*,23µM*,-17%,-12%,i,i
NCCCCNS(=O)(=O)c1ccc2c(Cl)cccc2c1,12µM*,12µM*,/,/,/,/
CCN1CCN(c2ccc(S(=O)(=O)N3CCCCC3)cc2NC(=O)c2ccc(C)o2)CC1,?,?,10%,-2%,i,i
COc1ccccc1NC(=O)CN1CCN(CC(=O)Nc2ccc(S(N)(=O)=O)cc2)CC1,?,13µM*,-8%,8%,i,i
CC(=O)N1CCCc2cc(S(=O)(=O)NCc3ccccc3Cl)ccc21,?,?,/,/,i,i
CCN1CCN(C(c2ccc(C(F)(F)F)cc2)c2ccc3cccnc3c2O)CC1 (centres undefined),?,16µM*,?,?,i,?
CCc1nc2c(OCc3ccc(C(=O)N(C)C)cc3)cccn2c1N(C)C(=O)Nc1ccccc1OC,?,?,4%,23%,i,i
O=S(=O)(N/N=C/c1cccc(OC2CSC2)c1)c1ccccc1,16µM*,?,-5%,3%,?,?
Cc1ccc(CNC(=O)CSc2nc3c(sc4ccccc43)c(=O)n2CCCN2CCCC2)cc1,23µM*,?,?,?,i,i
COc1ccc(CCNC(=O)Cc2c(C)c3cc(OC)c(OC)cc3oc2=O)cc1,-6%,-23%,/,/,i,i
COc1ccccc1N1CCN(C(=O)c2ccc(S(=O)(=O)N3CCCC3)cc2)CC1,?,16µM*,21%,16%,i,?
CCCCOc1ccc(C(=O)Nc2ccc3c(c2)CCCN3C(=O)c2cccs2)cc1,5.8µM*,5.2µM*,/,/,?,?
CCC1=C(CC2NCCc3ccccc32)CC2c3cc(OC)c(OC)cc3CCN2C1 (centres undefined),1.2µM*,1.6µM*,6.5µM*,?,?,6.5µM*
COC(=O)/C=C/c1ccc2c(c1)S(=O)(=O)N(C1CCCC1)[C@H]2CC(=O)OC,0.63µM*,?,/,/,?,i
COc1ccc2c(c1)OC(C)CN(CC(=O)NCc1cn[nH]c1-c1ccc(F)cc1)C2 (centres undefined),-2%[9.04 µM],-19%,/,/,/,/
